Assay results taken from PubChem BioAssay AID1851 (National Center for Advancing Translational Sciences (NCATS), 2009).
The campaign covered roughly 16,000 compounds. About 2,600 (16%) were called active. Another 20% or so got no clear call; they are omitted. The list is a sample of the results. A number with no mark means an inactive call. Calls follow the shape of the dose curve; as a rule, active = well fitted curve in the direction sought with a large enough effect; inconclusive = small, poorly fitted or top-dose-only effect, or effect the other way; inactive = no such curve, though single readings can be large or run the other way.
% is scaled to controls: 0 for no effect and ±100 for the full control effect.

These compounds were tested against Cytochrome P450 2D6 (Homo sapiens) (UniProt P10635) (assay: Cytochrome panel assay with activity outcomes). Conditions: recombinant CYP, pro-luciferin dealkylation, luminescence, p450-cyp2d6; series mostly up to 57.1 µM.
Chain of Cytochrome P450 2D6 (Homo sapiens) (P10635 whole entry, looked up): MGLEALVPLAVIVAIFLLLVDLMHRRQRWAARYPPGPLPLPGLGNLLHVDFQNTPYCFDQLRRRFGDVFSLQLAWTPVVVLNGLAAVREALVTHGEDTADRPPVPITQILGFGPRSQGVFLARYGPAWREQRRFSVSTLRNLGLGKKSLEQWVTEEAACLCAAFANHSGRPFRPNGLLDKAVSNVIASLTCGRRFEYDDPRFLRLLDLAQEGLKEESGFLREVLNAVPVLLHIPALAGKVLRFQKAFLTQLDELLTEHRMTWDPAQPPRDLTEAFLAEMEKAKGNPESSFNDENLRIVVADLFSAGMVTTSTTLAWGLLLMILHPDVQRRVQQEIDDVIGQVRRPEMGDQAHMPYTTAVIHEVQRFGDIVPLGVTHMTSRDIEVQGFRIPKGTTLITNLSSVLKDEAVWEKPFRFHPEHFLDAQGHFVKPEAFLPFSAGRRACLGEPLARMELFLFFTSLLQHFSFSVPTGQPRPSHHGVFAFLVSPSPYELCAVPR
With `CCCCn1c(NCc2ccccc2NS(=O)(=O)c2ccc(C)cc2)nc2ccccc21` the AC50 was 0.501 µM (active).
In the case of `N#C/C(=C\c1cc(Cl)cc(Cl)c1O)C(=O)NC1CCCCC1`, the AC50 was “inactive”.
In the case of `Cc1cnc(CNc2ncnc3ccc(-c4cccc(C#N)c4)cc23)cn1`, the AC50 was “inactive”.
For `Cc1cc(=O)oc(C)c1C(=O)N1CCCCC1`, the AC50 was “inactive”.
In the case of `Cc1ccc(CN2CC34C=CC(O3)C(C(=O)NCc3ccc5c(c3)OCO5)C4C2=O)cc1` (stereo not drawn), the AC50 was 14.1 µM (active).
For `Cc1ccc(C(=O)Nc2cccc(-c3cnc4ccccc4n3)c2)cc1`, the AC50 was “inactive”.
For `COc1ccc(S(=O)(=O)N2CCC[C@H]2C(=O)NC2=NCCS2)cc1`, the AC50 was “inactive”.
In the case of `COC(=O)c1[nH]c2cc(OC)ccc2c1NC(=O)c1ccc2c(c1)OCO2`, the AC50 was 22.4 µM (active).
With `COc1ccc(C(C(=O)NC2CCCCC2)N(C(=O)Cc2c[nH]c3ccccc23)c2ccc(NC(C)=O)cc2)cc1OC` (stereo not drawn) the AC50 was “inactive”.
For `CCOC(=O)c1ccc(-c2ccc(CO)o2)cc1`, the AC50 was “inactive”.
For `CNc1c2c(nn1C)CCCC2`, the AC50 was “inactive”.
`C/C(=N\[N+](C)(C)C)c1ccc(C)c(C)c1` showed an activity, negative = inhibition of -19.6% [at 11.4 µM].
`CC(=O)COc1ccc2c(C)c(C)c(=O)oc2c1` was tested, and the AC50 was “inactive”.
`O=C1[C@@H]2[C@H]3[C@H](O)[C@H](O)C/C(=N/OC[C@@H](O)COCc4ccco4)[C@H]3CC[C@H]2C(=O)N1c1ccc(F)cc1F` was tested, and the activity, negative = inhibition was -0.021% [at 11.4 µM].
With `COCCN1CN=C(Nc2nc3ccccc3o2)NC1` the AC50 was “inactive”.
`CCn1c(-c2ccoc2C)n[nH]c1=S` was tested, and the AC50 was “inactive”.
`CN(C)[C@H]1C(=O)C(C(=O)NCN2CCCC2)=C(O)[C@]2(O)C(=O)C3=C(O)c4c(O)cccc4[C@@](C)(O)[C@H]3C[C@@H]12` was tested, and the AC50 was “inactive”.
In the case of `Cc1cccc(CNc2nc(-c3cccc(NS(C)(=O)=O)c3)nc3ccccc23)c1`, the AC50 was 12.6 µM (active).
`Cc1c(Nc2ncccc2C(=O)O)cccc1C(F)(F)F` was tested, and the activity, negative = inhibition was 6.69% [at 25.6 µM].
`CN(C)c1ccc(-c2ccc3ncnc(N4CCNCC4)c3c2)cc1` was tested, and the AC50 was 12.6 µM (active).
For `Cc1nc(SCC(=O)c2ccc(Cl)s2)c2oc3ccccc3c2n1`, the AC50 was “inactive”.
In the case of `Cc1cccc(C2NC(=O)c3c(sc(C)c3C)N2)c1O` (stereo not drawn), the AC50 was “inactive”.
`O=C(CSc1nc2ccccc2c(=O)n1Cc1ccccc1)NCc1ccco1` was tested, and the AC50 was “inactive”.
In the case of `CC1(C)OC(=O)C(=CNc2cccc(O)c2)C(=O)O1`, the AC50 was “inactive”.
For `O=C(CCNC(=O)c1ccccc1)OCN1C(=O)c2ccccc2C1=O`, the AC50 was “inactive”.
For `Cc1cc(C)n(-c2ccc(C(=O)Nc3cc(C(F)(F)F)ccc3N3CCOCC3)cc2)n1`, the AC50 was “inactive”.
For `Cc1ccccc1C(=O)N1CCN(c2ccc([N+](=O)[O-])c(N3CCOCC3)c2)CC1`, the AC50 was “inactive”.
`Cc1ccc(NC(=O)NNC(=O)Cn2nc(-c3ccccc3)c(-c3ccccc3)c(C#N)c2=O)cc1` was tested, and the AC50 was “inactive”.
In the case of `Cc1cc(NC(=O)c2c([N+](=O)[O-])cnn2C)no1`, the AC50 was “inactive”.
For `O=c1/c(=C\c2ccc(O)cc2)sc2n1C(c1ccccc1)C(c1ccccc1)=NN=2` (stereo not drawn), the AC50 was “inactive”.
`N#CCCn1c(=O)c(-c2ccc(F)cc2)nc2cnc(N3CCOCC3)nc21` was tested, and the AC50 was “inactive”.
For `CSc1nc2ccccc2cc1/C=C(\C#N)c1ccccc1`, the AC50 was “inactive”.
In the case of `CCNC(=O)C/C(C)=N/NC(=O)C12CC3CC(CC(C3)C1)C2`, the AC50 was “inactive”.
`CCc1cc2c(NCCO)ncnc2s1` was tested, and the AC50 was “inactive”.
For `Cc1cc(Cl)ccc1Oc1ncnc2oc(-c3ccccc3)cc12`, the AC50 was “inactive”.
`CCNc1ncc2nc(-c3cn(C)c4ccccc34)c(=O)n(Cc3cccc(OC)c3)c2n1` was tested, and the AC50 was “inactive”.
With `Cc1ccc(-c2cc(C(F)F)n3ncc(C(=O)Nc4c(C)nn(Cc5c(Cl)cccc5Cl)c4C)c3n2)cc1` the AC50 was “inactive”.
For `Cc1sc2ncn(CC(=O)NCCCC(=O)N3CCN(c4ncccn4)CC3)c(=O)c2c1C`, the AC50 was “inactive”.
With `O=c1oc2cc(Oc3ccc(C(F)(F)F)cc3[N+](=O)[O-])ccc2c2c1CCCC2` the AC50 was “inactive”.
In the case of `CCN(/C=N/c1sc2c(c1C#N)CCCCC2)CC`, the AC50 was “inactive”.
With `COc1ncc2nc(-c3cc(F)cc(F)c3)c(=O)n(C[C@H]3CCCO3)c2n1` the AC50 was “inactive”.
With `Cc1ccc(S(=O)(=O)N2CCC(C(=O)O)(c3ccccc3)CC2)cc1` the activity, negative = inhibition was 7.29% [at 11.4 µM].
For `Fc1ccc(-c2csc(N3CCC(c4ccccc4)C3)n2)cc1` (stereo not drawn), the AC50 was “inactive”.
For `CCCCn1c(SCC(=O)N2CCCC2)nc2c1c(=O)n(C)c(=O)n2C`, the AC50 was “inactive”.
With `CCN1CCc2nc(N)oc2CC1` the AC50 was “inactive”.
For `Cc1cc(OC(=O)c2cc(F)c(F)cc2Cl)nc(C)n1`, the AC50 was “inactive”.
For `Cc1c(Cl)cccc1NC(=O)CCC(=O)NNC(=O)c1ccco1`, the AC50 was “inactive”.
With `COc1cccc(C(=O)NCCN2CCOCC2)c1` the AC50 was “inactive”.
`Cc1cccc(N2CCN(CC(=O)Nc3ccc(-n4cnnn4)cc3)CC2)c1C` was tested, and the AC50 was “inactive”.
`CC(=O)Nc1ccc(Cc2ccc3[nH]c(=O)cc(C)c3c2)cc1` showed an activity, negative = inhibition of 2.4% [at 11.4 µM].
In the case of `O=c1c(-c2ccc(F)cc2)nc2cnc(N3CCOCC3)nc2n1C1CC1`, the AC50 was “inactive”.
With `O=C(CNc1cccc(Cl)c1)c1ccc(Cl)cc1` the AC50 was 0.447 µM (active).
With `CCN1C(=O)C2(SC(NC(C)=O)=NN2C(C)=O)c2cc(C)ccc21` (stereo not drawn) the AC50 was “inactive”.
In the case of `CCCCC1CC(/C(C)=N/NC(N)=O)OC1=O` (stereo not drawn), the AC50 was “inactive”.
For `CSc1nnnc2ccccc12`, the activity, negative = inhibition was 0.441% [at 11.4 µM].
Compound `O=C(O)C[n+]1ccccc1` has an activity, negative = inhibition of -8.09% [at 11.4 µM].
With `Nc1nc(Nc2ccccc2)nc2c1ncn2[C@@H]1O[C@@H](CO)[C@H](O)[C@@H]1O` the AC50 was “inactive”.
With `COc1ccc(NC(=O)c2ccc(C(=O)c3cc(OC)ccc3OC)cc2)cc1` the AC50 was “inactive”.
`COc1cc(CNCc2ccccn2)ccc1OCc1ccc(Cl)cc1Cl` was tested, and the AC50 was 12.6 µM (active).
`O=C(Nc1ccccc1N1CCOCC1)c1ccccc1[N+](=O)[O-]` was tested, and the AC50 was “inactive”.
With `CCOC(=O)C(Sc1ncnc2c1sc1nc(N3CCOCC3)c3c(c12)CCCC3)c1ccccc1` (stereo not drawn) the AC50 was “inactive”.
For `Cn1ncc(C#N)c1NC(=O)C1CC(c2ccc(Cl)cc2)=NO1` (stereo not drawn), the AC50 was 3.98 µM (active).
In the case of `COc1cc(-c2nnc(SCC(=O)Nc3ccc4c(c3)OCCO4)o2)cc(OC)c1OC`, the AC50 was “inactive”.
With `CSc1nncc(-c2ccc(F)c(F)c2)n1` the AC50 was “inactive”.
For `C[C@@H](C(=O)Nc1ccc2ccccc2c1)[C@H]1C[C@]1(C)[C@H](NC(=O)c1cnccn1)c1ccccc1`, the AC50 was 0.1 µM (active).
`Cc1ccc(CCNC(=O)C2CC(c3ccccc3[N+](=O)[O-])=NO2)cc1` (stereo not drawn) was tested, and the AC50 was 2.51 µM (active).
`O=C(CSc1ccccc1)Nc1ccc(NC(=O)c2ccco2)cc1` was tested, and the AC50 was “inactive”.
In the case of `COc1ccc(C2C(C(=O)N3CCN(C)CC3)c3ccccc3C(=O)N2C2CCCCC2)cc1` (stereo not drawn), the AC50 was “inactive”.
With `COc1ccc(/C=C/c2ccncc2)cc1` the AC50 was 8.91 µM (active).
In the case of `Cc1ccc2nc(N/N=C/c3ccccc3C#N)nc(-c3ccccc3)c2c1`, the AC50 was 1.26 µM (active).
For `Cn1c(=O)c2c(nc(N/N=C\c3ccccc3C(=O)O)n2C)n(C)c1=O`, the activity, negative = inhibition was 5.12% [at 11.4 µM].
For `CCCCOC(=O)C1=C(C)Nc2ncnn2C1c1cc(OC)ccc1OC` (stereo not drawn), the AC50 was “inactive”.
`CCCNC(=O)OC[C@@H]1O[C@H](CCON=C(C)C)C=C[C@@H]1Oc1ccc(OC)cc1` was tested, and the activity, negative = inhibition was -7.52% [at 11.4 µM].
For `CCCn1nnnc1-c1cc(Cl)cc(Cl)c1`, the AC50 was “inactive”.
`Nc1ccc(S(=O)(=O)NCc2nccs2)cc1` showed an activity, negative = inhibition of -11% [at 11.4 µM].
Work on `O=c1[nH][nH]c(=S)c(=O)[nH]1` yielded an activity, negative = inhibition of 0.16% [at 11.4 µM].
`O=C(Nc1ccc2nc(SCc3ccc(Cl)cc3)sc2c1)c1ccccc1C(=O)N1CCOCC1` was tested, and the AC50 was “inactive”.
`NCCSS(=O)(=O)CCN` gave an activity, negative = inhibition of 27.6% [at 11.4 µM].
For `CCOc1ccc(Cl)cc1CNCCNCCO`, the AC50 was 11.2 µM (active).
For `O=C(Nc1ccc(S(=O)(=O)N2CCOCC2)cc1)c1ccc(CN2CCc3ccccc3C2)cc1`, the AC50 was 0.178 µM (active).
For `CCCCCc1nc2c(=O)[nH]c3ccccc3c2o1`, the AC50 was “inactive”.
With `CC(=O)c1cn(CC(=O)Nc2c(C)cccc2C)c2ccccc12` the AC50 was 7.94 µM (active).
In the case of `CC(=O)Nc1ccc(-c2cc(-c3ccc(NC(C)=O)cc3)nc(-c3ccccc3)n2)cc1`, the AC50 was “inactive”.
For `CCc1cc2c(nc1CC)CCN(CC/C(C)=N/O[C@@H](C)CN1CCCc3nc(C)c(C)cc31)C2`, the AC50 was 3.98 µM (active).
For `O=C(Cc1ccccc1)N/N=C\c1ccc(Br)o1`, the AC50 was “inactive”.
In the case of `COc1ccc(CC(=O)NCc2ccccn2)cc1OC`, the AC50 was “inactive”.
For `COc1ccc(-c2nn(-c3ccccc3)cc2/C=N/NC(=O)c2ccc3c(c2)OCO3)cc1`, the AC50 was “inactive”.
For `Cc1cnc(CNc2cc(-c3ccccc3C)ncn2)cn1`, the AC50 was “inactive”.
In the case of `N[C@@]1(C(=O)O)CN[C@H](C(=O)O)C1`, the AC50 was “inactive”.
For `O=C(O)c1cc(=O)c2ccc(Cl)cc2[nH]1`, the AC50 was “inactive”.
`CSC1=N/C(=C\c2ccc(C)cc2)C(=O)S1` was tested, and the AC50 was “inactive”.
In the case of `Cc1nn(C)cc1C(C(=O)NC1CCCCC1)N(C(=O)Cc1cccs1)c1ccc(C(C)C)cc1` (stereo not drawn), the AC50 was “inactive”.
In the case of `C=CCN1CCc2cc(O)c(O)cc2[C@H](c2ccccc2)C1`, the AC50 was 0.398 µM (active).
With `COc1cccc(Cn2c(=O)c(CCc3ccccc3)nc3cnc(OC)nc32)c1` the AC50 was “inactive”.
`COc1ccc2[nH]cc(CCNc3ncncc3-c3ccccc3Cl)c2c1` was tested, and the AC50 was 0.631 µM (active).
With `NC(N)=NCc1cccc(I)c1` the AC50 was 15.8 µM (active).
`C[C@@H](C(=O)Nc1ccc2ccccc2c1)[C@H]1C[C@]1(C)[C@H](NP(=O)(c1ccccc1)c1ccccc1)c1ccccc1` was tested, and the AC50 was 0.794 µM (active).
`NC(N)=NC(N)=Nc1ccc(S(=O)(=O)O)cc1` showed an activity, negative = inhibition of 3.23% [at 11.4 µM].
